Screening data (PubChem BioAssay)
KB-3-1 tox: KB-3-1 parental cell cytotoxicity. AID 1347075. hit rate 1.4% among 400,000. Potency, µM (titrated, usually from 46.1 µM), actives largely listed as cytotoxic. KB-3-1 viability, CellTiter-Glo ATP luminescence, 72 h; further: potency means the concentration at half of the fitted maximal effect; nearly all actives have a fitted effect of over 60% in size
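Viability of parental KB-3-1 cells, measured by CellTiter-Glo luminescence, followed a 72 h incubation at 37 °C with pinned compounds in phenol-red-free DMEM containing 10% FBS.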
HT1080NT lethal: kills 2HG-producing HT-1080-NT fibrosarcoma cells; HT-1080-NT fibrosarcoma viability, CellTiter-Glo ATP luminescence, 48 h; Potency, µM (top dose mostly 46.1 µM), without a hit: at the highest dose activity, negative = less viability, hits mostly cytotoxic; hit rate 1.6% among 360,000; AID 686970;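 further: NT is the 2HG producing partner of a matched IDH1 knockdown line; potency means the concentration at half of the fitted maximal effect; 0% = DMSO-treated cells and -100% = media-only wells without cells; nearly all actives have a fitted effect of over 55% in size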
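Viability by CellTiter-Glo luminescence after 48 h compound exposure at 37C of HT-1080-NT cells (750/well, RPMI, 5% FBS). % activity scaled between DMSO wells and medium-only wells, then curve-fitted and categorized by curve class.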
KB-V1 MDR tox: KB-V1 MDR subline cytotoxicity. KB-V1 MDR cells viability, CellTiter-Glo, 72 h. Potency, µM (doses to about 46.1 µM), most hits filed as cytotoxic. hit rate 3.4% among 400,000. AID 1347076; further: potency means the concentration at half of the fitted maximal effect; nearly all actives have a fitted effect of over 60% in size
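KB-V1 cells (P-gp-expressing MDR subline of KB-3-1) in phenol-red-free DMEM with 10% FBS were exposed to library compounds over a concentration series for 72 h at 37 degrees C. Viability read by CellTiter-Glo luminescence; concentration-effect curves fitted after normalization.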
HT1080 IDH1KD tx: HT-1080 IDH1 knockdown cell toxicity (counter line). Potency, µM (titrated, usually from 46.1 µM), without a hit: top-dose activity, negative = toxicity, usual class: cytotoxic. hit rate 2% among 360,000. HT-1080 IDH1 knockdown viability, ATP luminescence, 48 h;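 further: potency means the concentration at half of the fitted maximal effect; 0% = DMSO wells and -100% = cell-free medium wells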
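IDH1KD HT-1080 cells, 750/well, RPMI + 5% FBS; compound pinned after 2 h settling; 48 h, 37 °C; CellTiter-Glo luminescence; % activity normalised to DMSO and no-cell wells; curves fitted, classed by r2 and efficacy.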
IL-1B inflam inh: inhibitors of inflammasome signaling (IL-1 beta secretion) | THP-1 LPS/ATP IL-1B secretion, AlphaLISA, 16 h; hits give low values | activity change, % at 57.5 µM | hit rate 4.7% among 360,000 | AID 743279; in the data active means activity change below about -50%; inconclusive means mostly about -30% to -49%
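THP-1 cells pretreated 1 hr with compounds (up to 57.5 uM final), then stimulated with LPS (250 ng/mL final) plus ATP (1.25 mM final); secreted IL-1B measured by AlphaLISA after 16 hr, decreased signal indicating inhibition.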
Numbers without * were called inactive; i = inactive; ? = inconclusive; . = no result shown; ! = not active in a repeat; [ ] = another dose, or the depositor's remark. A selection: hits, their analogues and other compounds. The true share with any hit is near 8.8%. Unless noted, the call rests on the fitted dose curve; in most records, active means well fitted curve in the direction sought with a large enough effect; inconclusive means small, poorly fitted or top-dose-only effect, or another doubt; inactive means no such curve, though single readings can be large; an effect the other way counts as inactive or inconclusive. Unless noted, on the % scale 0 is the no-effect control and ±100 the full control effect.

SMILES	KB-3-1 tox	HT1080NT lethal	KB-V1 MDR tox	HT1080 IDH1KD tx	IL-1B inflam inh
Cc1c(NC(=O)c2ccccc2NS(=O)(=O)c2ccc(Br)cc2)c(=O)n(-c2ccccc2)n1C	i	-0.5%	23.1µM*	3.3%	1.1
CCOc1ccccc1NC(=O)CN1C(=O)CC(c2ccc(OC)c(OC)c2)Sc2ccccc21 (stereo not drawn)	?	.	18.4µM*	.	.
CCC1(c2ccccc2)NC(=O)N(CC(=O)N(CC(=O)Nc2ccccc2C(F)(F)F)Cc2ccco2)C1=O (stereo not drawn)	i	3.9%	i	11.6%	-12.6
O=C(NNc1nc(-c2ccccc2)c2cc(Br)ccc2n1)c1ccc(S(=O)(=O)N2CCOCC2)cc1	i	-4.4%	?	-3.5%	-50.9*
CCCCCc1cc(=O)oc2c(C(CCN3CCCC(C)C3)c3ccc(N(C)C)cc3)c(OC)cc(OC)c12 (stereo not drawn)	i	?	?	-24.6%	-26.3
Cc1cccc(N2CCN(C(=S)c3ccc4c(c3)OCO4)CC2)c1	10.3µM*	0.4%	i	?	3.5
Cc1nc(C)c(-c2csc(Nc3cccnc3)n2)s1	i	?	3.26µM*	?	-17.5
O=C(Nc1nnc(-c2ccccc2Cl)o1)c1ccco1	i	8.91µM*	16.4µM*	?	-0.6
c1ccc(Cn2nnnc2C(c2cccs2)N2CCCCCC2)cc1 (stereo not drawn)	i	0.4%	16.4µM*	-5.9%	-14.1
O=c1oc2ccc3ccccc3c2cc1-c1nnc(-c2ccccc2)o1	i	-0.1%	?	2.1%[9.24 µM]	-58.3*
Cc1ccc(NC(=O)CSc2nnnn2-c2cccnc2)c(C)c1	i	0.0%	?	7.6%	7.1
S=C(Nc1ccccc1)Nc1ccc(OCc2ccc(Cl)cc2Cl)cc1	i	-10.3%	i	-10.8%	-2.4
CN(C(=O)CCN1C(=O)c2ccccc2C1=O)c1ccccc1	i	15.0%	i	11.9%	2.9
CCC(CC)C(=O)N(C)c1c(C)nc2c(OCc3ccc(C#N)cc3)cccn12	i	9.1%	i	0.3%	-70.5*
Cc1nn(C)c2c1c(-c1ccccc1)cc(=O)n2CC(=O)NC(C)c1ccccc1 (stereo not drawn)	i	.	i	.	.
CCN(C(=O)COC(=O)/C=C/c1nc2ccccc2s1)c1c(N)n(Cc2ccccc2)c(=O)[nH]c1=O	i	-8.6%	i	-0.3%	-59.7*
O=C(C1CCC(Cn2c(=O)c3sccc3n(Cc3cccc(F)c3)c2=O)CC1)N1CCOCC1 (stereo not drawn)	i	.	i	.	.
CCCN1CNc2c(c(=O)[nH]c(=S)n2CCc2ccc(Cl)cc2Cl)C1	.	-4.2%	.	-7.4%	.
CCc1cccc2c(C(=O)CSc3nnc(C4CC4)o3)c[nH]c12	i	1.9%[9.24 µM]	?	10.1%	-23.2
O=C(Nc1ccc(C(=O)Nc2ccccc2Cl)cc1)c1cccnc1	i	8.2µM*	?	5.8µM*	-0.7
O=C(Nc1cccnc1)c1sc(Nc2ccccc2)nc1-c1ccccc1	?	0.1%	14.6µM*	-0.8%	-12.0
Cc1ccc2[nH]c(=O)c(CN(C(=O)c3cccs3)c3ccccc3)cc2c1	?	-3.1%	3.26µM*	-10.6%	1.2
CC(NCCCOc1cccc2ccccc12)c1ccccc1 (stereo not drawn)	i	?	i	?	-73.8*
CCC(OC(=O)c1cc2sccc2n1C)C(=O)NCC1CCCO1 (stereo not drawn)	i	-0.1%	23.1µM*	-2.8%	19.4
CC(=O)c1ccc(-n2c(CCC(=O)O)ccc2-c2ccc(Br)cc2)cc1	i	3.1%	i	-0.7%	16.9
SMILES	KB-3-1 tox	HT1080NT lethal	KB-V1 MDR tox	HT1080 IDH1KD tx	IL-1B inflam inh
COC(=O)Nc1ccc(S(=O)(=O)N2CCCCC2C(=O)O)cc1 (stereo not drawn)	i	17.0%	i	27.6%	14.0
OCCNCc1c(OCc2ccc(Cl)cc2)ccc2ccccc12	i	23.1µM*	?	?	.
Cc1ccc(-c2csc(N=C(N)N)n2)cc1	i	-14.4%	i	?	-60.8*
Cc1ccc(S(=O)(=O)N2CCOCC2)cc1NC(=O)COC(=O)CCC(=O)c1ccc(F)cc1	i	3.5%	i	-0.1%	3.7
O=c1[nH]c(C2CCN(S(=O)(=O)Cc3ccccc3)CC2)nc2c1nnn2Cc1ccccc1	i	-3.2%	i	0.0%	-20.1
COc1cc(/C=C2\C(=O)ON=C2c2ccccc2)cc(Br)c1O	?	16.4µM*	?	?	-29.4
CSc1ncccc1C(=O)Nc1cc(Cl)ccc1N1CCOCC1	?	-0.2%	20.6µM*	6.9%	-21.5
O=[N+]([O-])c1ccc(N=NN(CCO)CCO)cc1	i	1.2%	i	-0.8%	6.2
O=C(O)CNC(=O)c1ccccc1NC(=O)c1ccco1	i	4.7%	i	2.4%	23.6
O=C(NC(O)C(=O)c1ccccc1)c1ccccn1 (stereo not drawn)	?	-5.9%	i	3.7%	3.8
O=C(NNC(=O)c1ccc(S(=O)(=O)N2CCOCC2)cc1)c1ccccc1	i	5.0%	i	11.8%	1.8
Cc1ccc(-n2c(N)c(C(=O)Nc3c(C)n(C)n(-c4ccccc4)c3=O)c3nc4ccccc4nc32)cc1	?	-2.6%	23.1µM*	-7.0%	-29.6
Cc1ccc(S(=O)(=O)N2CCn3cccc3C2C)cc1 (stereo not drawn)	i	-0.2%	13µM*	-7.8%	13.3
CN(C)C(=S)NC(=S)Nc1ccc2ccccc2c1	?	2.4%	18.4µM*	-28.7%	46.2
Cc1cc(OCC(=O)N[C@@H](CSCc2ccccc2)C(=O)O)c2c(C)c(C)c(=O)oc2c1	i	0.3%	i	-3.6%	6.4
O=C(/C=C/c1ccco1)Nc1ccc2c(c1)OCCO2	i	9.8%	i	9.1%	-70.3*
O=C(c1ccc(S(=O)(=O)Cc2cc(F)ccc2F)c([N+](=O)[O-])c1)N1CCCCC1	i	-1.5%	?	-14.2%	-110.5*
Cc1ccc(NC(=O)COc2ccc(N(C)C(=O)C(C)(C)C)cc2)cc1S(=O)(=O)N1CCCCC1	16.4µM*	-17.6%	18.4µM*	-14.0%	-7.2
Cc1ccc(S(=O)(=O)Nc2cccc(-c3ccc4nnc(C)n4n3)c2)s1	i	0.1%	i	-16.2%	-13.6
CN(CC(=O)Nc1ccc(Cl)c(C(F)(F)F)c1)C(=O)c1cccc(N2C(=O)CCC2=O)c1	i	-11.1%	i	-3.1%	31.0
COc1cc(-c2cc3nc(NCCc4ccc(S(N)(=O)=O)cc4)ccn3n2)cc(OC)c1OC	i	-18.1%	i	-20.5%	-50.0*
O=c1c2ccccc2nc(-c2ccccc2)n1Cc1ccc(Cl)cc1	i	-20.0%	i	-16.9%	-11.8
